These results are taken from PubChem BioAssay.

Activity calls are given as the source filed them.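 The calls were made as follows: active = growth inhibition above 50% at the single 2 µM test dose, taken to imply half-maximal potency below 2 µM; inactive = the rest.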

The nature of the experiment: antimalarial activity against Dd2 strain (AID 2302).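 Also: 0% = DMSO untreated growth and 100% = chloroquine plus artemisinin killed control.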 As to conditions: P. falciparum Dd2 in RBCs, LDH growth readout, 72 h; at 2 µM; hits give high values.
Consider `FC(F)(F)c1ccc2nc(-c3cccc(-c4ccc(CNCc5cnn(-c6ccccc6)n5)cc4)c3)[nH]c2c1`, for which the growth inhibition was 67% (active).

Regarding `N=C(N)c1cc(Cl)cc(NC(=O)Nc2cc(Cl)cc(C(=N)N)c2)c1`, the growth inhibition was 92% (active).

Consider `COc1cccc(C=CC(=O)N(CCN)Cc2ccccc2)c1`, for which the growth inhibition is -4% (inactive). The result for `Cn1nc(C(F)(F)F)c(-c2ccc(Br)cc2)c1NC(=O)Cc1ccccc1F` reads 100% (active). The result for `CN(C)CCCN1C(=O)c2[nH]nc(-c3ccc(Cl)cc3O)c2C1c1ccc(Cl)cc1` (centres undefined) reads 15% (inactive); that for `COc1ccc2nc(-c3cc(-c4ccc(NC(=O)C(C)C)cc4)cnc3N)[nH]c2c1`, 47% (inactive); that for `COc1cc(NC(=O)c2nn(CCCN3CCC(N4CCCC4)CC3)cc2-c2ccc(Cl)c(Cl)c2)cc(OC)c1OC`, 100% (active).

On to `O=C(Nc1ccccc1)Nc1cccc(-c2cc(CNCCc3ccccc3)sc2-c2ccncc2)c1`, for which the growth inhibition is 84% (active).

In the case of `O=C(Nc1cccc(C(F)(F)F)c1)NC1CCN(c2ccnc3cc(Cl)ccc23)C1` (centres undefined), the growth inhibition was 89% (active). The result for `Cc1onc(-c2c(Cl)cccc2Cl)c1C(=O)NC1=NC(C)(C)ON1c1ccccc1` reads 36% (inactive); that for `CCOc1ccccc1C(=O)Nc1cccc(-c2nc3ncccn3c2C)c1`, 88% (active); that for `CCOc1cc(C)c(C2CCN(CCCCNC(=O)c3ccc(NC(=O)c4ccc(Cl)cc4)cc3)CC2)cc1C`, 87% (active). The result for `CC(C)Cn1cc(C2CCN(CCN3CCC(CNC(=O)c4ccc(NC(=O)c5cc(Cl)cc(Cl)c5)cc4)CC3)CC2)c2ccccc21` reads 96% (active). Under `Fc1ccc2nc(-c3ccc(-c4ccc(CN5CCN(CCN6CCOCC6)CC5)cc4)s3)[nH]c2c1` stands 98% (active).
